Experimental data: the supplement of paper PMC12494721
Where a name gives a salt, the structure may show the parent alone.

Columns and labels:
Conditions in all cases: incubation time: 27 h, anaerobic, 37 °C;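 for the amine columns active = adjusted P below 0.05 in both replicates with a change the same way and a mean fold change under 0.8 or over 1.25; inactive = the rest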
[1] = test system: Clostridium sporogenes DSM 1664; assay: growth (OD595) fold change vs plate DMSO controls (fold change (ratio)); higher = more growth
In short: (§1)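 To obtain OD, 595 nm absorbance readings were blank-subtracted, corrected for compound background using 20 µM compound solutions in water, and multiplied by a calibration factor of 5. They came from 96-well mGAM cultures grown anaerobically for 27 h at 37 °C and shaken before reading. Growth is the fold change relative to the median of plate DMSO controls. Two biological replicates were averaged, and fold changes above 1.5 were set to NA.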

Escherichia coli IAI1 [2] = assay: as above
In short: as §1

[3] = test system: Klebsiella aerogenes DSM 30053; assay: as above
In short: as §1

[4] = test system: Ruminococcus gnavus DSM 108212; assay: as above
In short: as §1

[5] = test system: Klebsiella aerogenes DSM 30053; assay: fold change of Histamine concentration vs plate DMSO controls (fold change (ratio)); higher = more amine produced, active = hit call of the paper (significant change in both replicates, either direction)
In short: (§2)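 Using LC–triple-quadrupole MS with dynamic MRM, amines were quantified against external calibration curves and corrected for drift within each batch. Samples were whole anaerobic mGAM cultures of four gut strains, grown 27 h at 37 °C from OD 0.1 before 1:1 dilution, extracted with cold acetonitrile/methanol containing 0.1% formic acid and centrifuged. Compounds were present at 20 µM final (sweeteners at 50 µM final). The numbers are fold changes versus plate DMSO controls, each the mean of 2 biological replicates.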

[6] = test system: Clostridium sporogenes DSM 1664; assay: fold change of Tryptamine concentration vs plate DMSO controls (fold change (ratio)); higher = more amine produced, active = hit call of the paper (significant change in both replicates, either direction)
In short: as §2

[7] = test system: Ruminococcus gnavus DSM 108212; assay: as above
In short: as §2

Escherichia coli IAI1 [8] = assay: fold change of Putrescine concentration vs plate DMSO controls (fold change (ratio)); higher = more amine produced, active = hit call of the paper (significant change in both replicates, either direction)
In short: as §2

[9] = test system: Klebsiella aerogenes DSM 30053; assay: as above
In short: as §2

Escherichia coli IAI1 [10] = assay: fold change of Cadaverine concentration vs plate DMSO controls (fold change (ratio)); higher = more amine produced, active = hit call of the paper (significant change in both replicates, either direction)
In short: as §2

[11] = test system: Klebsiella aerogenes DSM 30053; assay: as above
In short: as §2

[12] = test system: Ruminococcus gnavus DSM 108212; assay: fold change of 2-Phenylethylamine concentration vs plate DMSO controls (fold change (ratio)); higher = more amine produced, active = hit call of the paper (significant change in both replicates, either direction)
In short: as §2

SMILES	growth [1]	growth (Escherichia coli IAI1 [2])	growth [3]	growth [4]	fold change of Histamine concentration [5]	fold change of Tryptamine concentration [6]	fold change of Tryptamine concentration [7]	fold change of Putrescine concentration (Escherichia coli IAI1 [8])	fold change of Putrescine concentration [9]	fold change of Cadaverine concentration (Escherichia coli IAI1 [10])	fold change of Cadaverine concentration [11]	fold change of 2-Phenylethylamine concentration [12]
Cc1ccc(O)c([C@H](CCN(C(C)C)C(C)C)c2ccccc2)c1 [Tolterodine tartrate] (20 µM)	0.996	1.24	1.04	1.14	0.956 (inactive)	1.01 (inactive)	0.997 (inactive)	1.27 (inactive)	1.01 (inactive)	0.926 (inactive)	1 (inactive)	0.994 (inactive)
CC(C)c1nc(N(C)S(C)(=O)=O)nc(-c2ccc(F)cc2)c1/C=C/[C@@H](O)C[C@@H](O)CC(=O)O [Rosuvastatin] (20 µM)	0.904	1.22	1.02	1.01	0.953 (inactive)	1.03 (inactive)	0.989 (inactive)	1.06 (inactive)	1 (inactive)	0.951 (inactive)	0.989 (inactive)	1 (inactive)
CCCN(CCC)S(=O)(=O)c1ccc(C(=O)O)cc1 [Probenecid] (20 µM)	1.04	1.02	1.17	1.09	0.92 (inactive)	0.999 (inactive)	1 (inactive)	0.984 (inactive)	1 (inactive)	1.04 (inactive)	1.02 (inactive)	1.02 (inactive)
CC(C)=CCOc1ccc(/C=C/C(=O)c2ccc(OCC=C(C)C)cc2OCC(=O)O)cc1 [Sofalcone] (20 µM)	0.713	0.964	0.98	0.927	1 (inactive)	0.425 (active)	0.669 (active)	1.01 (inactive)	1 (inactive)	1.03 (inactive)	0.992 (inactive)	0.689 (inactive)
CC(=O)Nc1ccc(OCC(O)CNC(C)C)cc1 (stereo not drawn) [Practolol] (20 µM)	0.924	1.01	1	1.17	1.03 (inactive)	1.05 (inactive)	1.04 (inactive)	1.04 (inactive)	0.993 (inactive)	0.999 (inactive)	1.01 (inactive)	1.02 (inactive)
CCOC(=O)[C@H](CCc1ccccc1)N[C@@H](C)C(=O)N1[C@H](C(=O)O)C[C@H]2CCCC[C@@H]21 [Trandolapril] (20 µM)	0.941	1.05	1.02	1.01	0.994 (inactive)	0.989 (inactive)	1.02 (inactive)	1.08 (inactive)	1 (inactive)	0.978 (inactive)	0.991 (inactive)	1.02 (inactive)
Nc1c2c(nc3ccccc13)CCCC2 [Tacrine hydrochloride] (20 µM)	0.896	0.951	0.932	0.696	1.05 (inactive)	1.03 (inactive)	1.12 (inactive)	0.945 (inactive)	0.94 (inactive)	1.04 (inactive)	1.15 (inactive)	1.32 (active)
Cc1nnc(NS(=O)(=O)c2ccc(N)cc2)s1 [Sulfamethizole] (20 µM)	0.987	1.05	1.06	1.12	0.935 (inactive)	0.928 (inactive)	0.884 (inactive)	0.961 (inactive)	0.981 (inactive)	1.03 (inactive)	0.995 (inactive)	0.815 (inactive)
CCCCC[C@H](O)/C=C/[C@H]1[C@H](O)CC(=O)[C@@H]1CCCCCCC(=O)O [Alprostadil] (20 µM)	1.02	0.977	1.01	1.01	1.08 (inactive)	0.957 (inactive)	0.987 (inactive)	1.05 (inactive)	1.01 (inactive)	1.01 (inactive)	0.997 (inactive)	0.985 (inactive)
Cc1cc2cc3c(C)cc(=O)oc3c(C)c2o1 [Trioxsalen] (20 µM)	1.03	1.14	0.991	1.02	1.08 (inactive)	0.974 (inactive)	0.966 (inactive)	1.13 (inactive)	0.997 (inactive)	1.03 (inactive)	0.985 (inactive)	0.936 (inactive)
Cc1ccccc1C(=O)Nc1ccc(C(=O)N2CCCC(O)c3cc(Cl)ccc32)c(C)c1 (stereo not drawn) [Tolvaptan] (20 µM)	1.16	0.991	0.985	1.06	1.05 (inactive)	0.919 (inactive)	0.964 (inactive)	0.955 (inactive)	1.01 (inactive)	0.995 (inactive)	1 (inactive)	0.924 (inactive)
C[C@]12C=CC(=O)C=C1CC[C@@H]1[C@@H]2C(=O)C[C@@]2(C)[C@H]1CC[C@]2(O)C(=O)CO [Prednisone] (20 µM)	1.04	1.05	1.08	1.1	0.861 (inactive)	1.04 (inactive)	1.04 (inactive)	1.07 (inactive)	0.941 (inactive)	1.08 (inactive)	1.02 (inactive)	1.02 (inactive)
C[C@@H](O)[C@H]1C(=O)N2C(C(=O)O)=C(SCCNC=N)C[C@H]12 [Imipenem] (20 µM)	0.318	1.08	0.85	0.0868	0.772 (inactive)	0.0417 (active)	0.0408 (active)	0.971 (inactive)	1.03 (inactive)	1.65 (active)	1 (inactive)	0.0463 (active)
CCOC(=O)C(C)(N)Cc1cc(I)c(Oc2cc(I)c(O)c(I)c2)c(I)c1 (stereo not drawn) [Etiroxate hydrochloride] (20 µM)	1.06	1.02	1.02	1.14	1.04 (inactive)	1.03 (inactive)	0.923 (inactive)	0.951 (inactive)	0.99 (inactive)	0.958 (inactive)	1 (inactive)	1.01 (inactive)
CNCCc1ccccn1 [Betahistine mesylate] (20 µM)	1.26	1	1.02	1.25	0.991 (inactive)	0.994 (inactive)	1.02 (inactive)	1.03 (inactive)	0.995 (inactive)	0.967 (inactive)	0.993 (inactive)	1.01 (inactive)
Nc1nc2c(ncn2COC(CO)CO)c(=O)[nH]1 [Ganciclovir] (20 µM)	0.925	0.989	0.946	1.07	1.04 (inactive)	1.06 (inactive)	0.974 (inactive)	1.02 (inactive)	1.02 (inactive)	1.03 (inactive)	0.999 (inactive)	0.954 (inactive)
C#CCN(C)CCCOc1ccc(Cl)cc1Cl [Clorgyline hydrochloride] (20 µM)	1.02	0.993	0.95	0.97	1.04 (inactive)	0.96 (inactive)	0.971 (inactive)	0.968 (inactive)	0.984 (inactive)	0.983 (inactive)	0.991 (inactive)	0.974 (inactive)
C1CCC(C(CC2CCCCN2)C2CCCCC2)CC1 (stereo not drawn) [Perhexiline maleate] (20 µM)	1.14	1	1	0.952	0.983 (inactive)	1.03 (inactive)	0.771 (active)	1.05 (inactive)	1.01 (inactive)	1.05 (inactive)	1 (inactive)	0.892 (inactive)
S=c1[nH]cnc2nc[nH]c12 [Mercaptopurine] (20 µM)	1.07	1.1	0.98	0.869	1.05 (inactive)	1.01 (inactive)	0.944 (inactive)	1.06 (inactive)	1 (inactive)	0.879 (inactive)	0.999 (inactive)	0.959 (inactive)
Cc1c(C(=O)NN2CCCCC2)nn(-c2ccc(Cl)cc2Cl)c1-c1ccc(Cl)cc1 [Rimonabant] (20 µM)	0.981	0.979	1	1.04	1.03 (inactive)	0.906 (inactive)	0.897 (inactive)	1.01 (inactive)	1.02 (inactive)	1.04 (inactive)	0.998 (inactive)	0.841 (inactive)
OC[C@H]1O[C@@H](c2ccc(Cl)c(Cc3ccc(O[C@H]4CCOC4)cc3)c2)[C@H](O)[C@@H](O)[C@@H]1O [Empagliflozin] (20 µM)	1.04	1	1	0.989	0.998 (inactive)	1.05 (inactive)	0.872 (inactive)	1.02 (inactive)	0.986 (inactive)	1.02 (inactive)	0.974 (inactive)	0.83 (inactive)
OCCN(CCO)c1nc(N2CCCCC2)c2nc(N(CCO)CCO)nc(N3CCCCC3)c2n1 [Dipyridamole] (20 µM)	0.986	1.03	0.521	0.969	0.47 (inactive)	0.971 (inactive)	1 (inactive)	1.03 (inactive)	0.51 (inactive)	1 (inactive)	0.5 (inactive)	0.994 (inactive)
CN(C)c1ccc(O)c2c1C[C@H]1C[C@H]3[C@H](N(C)C)C(=O)C(C(N)=O)=C(O)[C@@]3(O)C(=O)C1=C2O [Minocycline hydrochloride] (20 µM)	0.0113	0.0671	0.394	0.158	0.996 (inactive)	0.0198 (active)	0.14 (active)	0.287 (active)	0.866 (inactive)	0.278 (active)	0.681 (active)	0.142 (active)
COc1ccc2cc([C@H](C)C(=O)O)ccc2c1 [(S)-Naproxen] (20 µM)	1.04	1.1	1.02	1.08	1.04 (inactive)	0.983 (inactive)	0.969 (inactive)	1.06 (inactive)	0.977 (inactive)	1 (inactive)	0.988 (inactive)	0.899 (inactive)
